From PubChem BioAssay
HTR5A ag: counter-screen for OPRM1-OPRD1 agonists: human HTR5A agonism | P47898 | HTR5A agonist assay, luminescence, cell-based | activation, % at 9.3 µM | 340,000 tested, 0.61% active; in the data active = activation mostly above about 9.5%, no sharp cut-off; inactive = mostly below about 7.6%;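 also: 0% = cells with vehicle only and 100% = reference agonist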
MOR-DOR ag-1: agonists of human mu-delta opioid receptor heterodimerization. activation, % at 9.3 µM. cells, OPRM1-OPRD1 heterodimerization, luminescence. P35372+P41143. 340,000 tested, 0.3% active;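 also: 0% = vehicle-treated cells and 100% = reference agonist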
Target sequence (P35372 whole entry, looked up): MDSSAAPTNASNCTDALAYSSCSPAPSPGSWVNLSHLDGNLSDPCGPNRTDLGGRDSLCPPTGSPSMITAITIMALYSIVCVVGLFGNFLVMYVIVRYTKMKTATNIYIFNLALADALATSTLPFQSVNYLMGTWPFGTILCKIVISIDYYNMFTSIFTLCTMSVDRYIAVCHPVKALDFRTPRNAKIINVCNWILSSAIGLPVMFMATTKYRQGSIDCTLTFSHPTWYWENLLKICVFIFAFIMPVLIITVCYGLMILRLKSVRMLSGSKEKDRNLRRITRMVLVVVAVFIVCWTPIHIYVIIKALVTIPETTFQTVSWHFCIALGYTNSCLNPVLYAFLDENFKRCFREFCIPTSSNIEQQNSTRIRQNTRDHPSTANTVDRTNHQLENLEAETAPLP
Target sequence (P41143 whole entry, looked up): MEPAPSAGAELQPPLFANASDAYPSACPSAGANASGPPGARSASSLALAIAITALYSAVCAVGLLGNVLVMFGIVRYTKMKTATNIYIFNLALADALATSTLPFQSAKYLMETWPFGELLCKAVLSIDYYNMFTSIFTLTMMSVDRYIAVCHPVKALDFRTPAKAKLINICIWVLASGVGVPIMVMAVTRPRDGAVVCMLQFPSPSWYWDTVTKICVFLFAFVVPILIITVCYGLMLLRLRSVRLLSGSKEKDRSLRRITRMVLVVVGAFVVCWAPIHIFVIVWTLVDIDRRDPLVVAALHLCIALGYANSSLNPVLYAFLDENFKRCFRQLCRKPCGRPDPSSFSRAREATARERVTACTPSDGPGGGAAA
OPRM1-OPRD1 inv: inverse agonists of human mu-delta opioid receptor heterodimerization; AID 504357; cell-based MOR-DOR heterodimer luminescence, inverse agonism; 340,000 tested, 0.21% active; inhibition, % at 9.3 µM; in the data active = inhibition above about 22%, passing the limit was not always enough;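 also: 0% = cells with DMSO and 100% = wells without cells with DMSO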
HTR5A inv ctr: HTR5A inverse agonism, opioid heterodimer counter-screen; P47898; HTR5A cell line, luminescence; inhibition, % at 9.3 µM; 340,000 tested, 0.083% active; in the data active = inhibition mostly above about 23%, no sharp cut-off; inactive = mostly below about 18%;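 also: 0% = cells with DMSO and 100% = no-cell wells with DMSO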
MOR-DOR ag-2: counter-screen for HTR5A agonists: OPRM1-OPRD1 heterodimerization agonism | U2OS counter-screen cells, complementation luminescence, 3 h | activation, % at 9.3 µM | 800 tested, 13% active | AID 504913 | shares compounds with HTR5A ag
HTR5A ag conf: HTR5A (human) agonism, confirmation; shares compounds with HTR5A ag; HTR5A agonist cell assay, luminescence; activation, % at 9.3 µM; 800 tested, 17% active; in the data active = activation above about 17%;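 also: 0% = cells with vehicle only and 100% = full reference agonist response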
* marks the source's active call; other numbers are inactive results. This is a sample that favours compounds with a hit; in the whole collection about 1.1% have one here. Rule as the data show it, unless noted: active = activation above about 18%; inactive = the rest.

For C=C1C(=O)OC2CC(C)C3C=CC(=O)C3(C)C(O)C12 (stereo not drawn) the results were HTR5A ag -4, MOR-DOR ag-1 -3, OPRM1-OPRD1 inv 14 and HTR5A inv ctr 15.
Screening CC[C@@H](CO)NC(=O)[C@@H]1C=C2c3cccc4c3c(cn4C)C[C@H]2N(C)C1 returned HTR5A ag 81*, MOR-DOR ag-1 3, OPRM1-OPRD1 inv -19, HTR5A inv ctr -183, MOR-DOR ag-2 1 and HTR5A ag conf 78*.
CC1(O)CCC2C3CCC4=CC(=O)CCC4(C)C34OC4CC21C (stereo not drawn) was read as HTR5A ag 0, MOR-DOR ag-1 -4, OPRM1-OPRD1 inv 20 and HTR5A inv ctr 1.
Screening c1ccc2c(CCNC3CCCCC3)c[nH]c2c1 returned HTR5A ag 25*, MOR-DOR ag-1 -3, OPRM1-OPRD1 inv 14, HTR5A inv ctr -65, MOR-DOR ag-2 1 and HTR5A ag conf 36*.
For COC1/C=C/C=C(\C)Cc2cc(O)c(Cl)c(c2)N(C)C(=O)CC(OC(=O)C(C)C)C2(C)OC2C(C)C2CC1(O)NC(=O)O2 (stereo not drawn) the results were HTR5A ag -4, MOR-DOR ag-1 0, OPRM1-OPRD1 inv -1 and HTR5A inv ctr 16.
For COc1cc2c(cc1OC)C1[C@H]3C(=CC[C@H]1OC2O)CCN3C (stereo partly drawn) the results were HTR5A ag 2, MOR-DOR ag-1 -2, OPRM1-OPRD1 inv 12 and HTR5A inv ctr -5.
CC(N)Cc1c[nH]c2ccc(O)cc12 (stereo not drawn) was read as HTR5A ag 35*, MOR-DOR ag-1 -2, OPRM1-OPRD1 inv 12, HTR5A inv ctr -186, MOR-DOR ag-2 2 and HTR5A ag conf 60*.
For CN1C[C@H](CO)C[C@@H]2c3cccc4[nH]cc(c34)C[C@H]21 the results were HTR5A ag 16*, MOR-DOR ag-1 0, OPRM1-OPRD1 inv 1, HTR5A inv ctr -61, MOR-DOR ag-2 1 and HTR5A ag conf 23*.
`Nc1ccc(C2(c3ccc(N)cc3)c3ccccc3-c3ccccc32)cc1` gave HTR5A ag 44*, MOR-DOR ag-1 6, OPRM1-OPRD1 inv -29, HTR5A inv ctr -80, MOR-DOR ag-2 23* and HTR5A ag conf 27*.
CCOC(=O)C1(c2ccccc2)CCN(CCC(=O)Nc2ccc(C(=O)OC)cc2)CC1 was read as HTR5A ag 2, MOR-DOR ag-1 5, OPRM1-OPRD1 inv -21 and HTR5A inv ctr -4.
CC12C=CC(=O)C=C1CCC1C2C(O)CC2(C)C1CCC2(C)O (stereo not drawn) was read as HTR5A ag 2, MOR-DOR ag-1 -4, OPRM1-OPRD1 inv 19 and HTR5A inv ctr -7.
For COC(=O)C1=C(c2ccc(F)cc2F)C[C@@H]2CC[C@H]1N2C(=O)NCc1ccc2c(c1)OCO2 the results were HTR5A ag 21*, MOR-DOR ag-1 -3, OPRM1-OPRD1 inv 16, HTR5A inv ctr 14, MOR-DOR ag-2 4 and HTR5A ag conf -1.
`COc1ccc(P2(=O)Nc3ccccc3N2)cc1` gave HTR5A ag 0, MOR-DOR ag-1 11, OPRM1-OPRD1 inv -57 and HTR5A inv ctr -4.
Screening COC(=O)C1=C(c2ccc(F)cc2OCc2ccccc2)C[C@@H]2CC[C@H]1N2C(=O)NC1Cc2ccccc2C1 returned HTR5A ag 4, MOR-DOR ag-1 3, OPRM1-OPRD1 inv -16 and HTR5A inv ctr 3.
COP(=O)(Cc1ccc(C#N)o1)OC was read as HTR5A ag 15*, MOR-DOR ag-1 -2, OPRM1-OPRD1 inv 10, HTR5A inv ctr -11, MOR-DOR ag-2 0 and HTR5A ag conf -3.
`C=CCN1CC[C@@]2(C)c3cc(O)ccc3CC1[C@@H]2C` gave HTR5A ag -2, MOR-DOR ag-1 3, OPRM1-OPRD1 inv -18 and HTR5A inv ctr 7.
For CCC(CO)(C(=O)OC1CC2CCC(C1)N2C)c1ccccc1 (stereo not drawn) the results were HTR5A ag 16*, MOR-DOR ag-1 1, OPRM1-OPRD1 inv -6, HTR5A inv ctr 1, MOR-DOR ag-2 0 and HTR5A ag conf -1.
